The nature of test [1]: qHTS assay to identify small molecule agonists of the vitamin D receptor (VDR) signaling pathway - cell viability counter screen (AID 743224). Also: series mostly up to about 63 µM; nearly all actives have a fitted effect of over 50% in size. The gist of the method: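 Plated VDR-bla cells (4 h, 37C) received compound, incubated 16 h, then LiveBLAzer substrate 2 h RT; CellTiter-Glo added afterwards, luminescence read at 30 min.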
A general note: In qHTS, concentration-response curves come from the screen itself.

A short description of test [2]: qHTS assay to identify small molecule antagonists of the vitamin D receptor (VDR) signaling pathway - cell viability counter screen (AID 743225). Also: nearly all actives have a fitted effect of over 50% in size. The essentials:
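HEK293T VDR-bla; cpd + 1a,25-(OH)2D3 3 nM final, 16 h 37C/5% CO2; B/G FRET substrate 2 h RT; then CellTiter-Glo 30 min RT, luminescence.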

Test [3] in a line: qHTS assay to identify small molecule agonists of the NFkB signaling pathway (AID 1159509; active = well fitted curve in the direction sought with a large enough effect in the signal ratio in the repeat runs, not every such curve was filed as active; the % refers to the signal ratio; also: series mostly up to about 61 µM). The essentials:
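After overnight attachment, reporter cells received test compounds, DMSO or positive controls and were incubated 5 hr at 37 C. FRET substrate was then added for 1.5 hr at room temperature before dual-emission fluorescence reading.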

Test [4] in a line: qHTS assay to identify small molecule agonists of the NFkB signaling pathway - cell viability counter screen (AID 1159515; calls by dose curve; also: series mostly up to about 61 µM; nearly all actives have a fitted effect of over 55% in size). The gist of the method: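 Using the same wells as the NFkB reporter read, ME-180 NFkB-bla cells given compounds for 5 hr were assessed for viability via CellTiter-Glo, with luminescence taken after a 30 min room-temperature incubation.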
Test [5] can be described thus: qHTS assay to identify small molecule agonists of the endoplasmic reticulum stress response signaling pathway (AID 1159516; active = well fitted activation curve with a large enough effect in the signal ratio in the repeat runs, not every such curve was filed as active; the % refers to the signal ratio). The gist of the method:
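An ESRE-bla HeLa cell assay: compounds were pin-transferred from DMSO onto overnight-plated cells and left 5 hr at 37 C. Substrate was then loaded for 2 hr at room temperature before reading fluorescence at 460 nm and 530 nm.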

A short description of test [6]: qHTS assay to identify small molecule agonists of the endoplasmic reticulum stress response signaling pathway - cell viability counter screen (AID 1159517; calls by dose curve;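 also: HeLa cells carrying an ER stress response element beta-lactamase reporter; series mostly up to about 61 µM; nearly all actives have a fitted effect of over 50% in size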). The gist of the method: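 Cells, HeLa ESRE-bla; density, 1,500/well; dosing, 5 hr at 37 C, 5% CO2; readout, CellTiter-Glo luminescence after 30 min RT.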
Test [7] is described as follows: qHTS assay to identify small molecule antagonists of the retinoid-related orphan receptor gamma (ROR-gamma) signaling pathway - cell viability counter screen (AID 1159520). Also: nearly all actives have a fitted effect of over 50% in size. The gist of the method: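 Cytotoxicity was read from cellular ATP (CellTiter-Glo luminescence) after 16 hr at 37 C with 1 uM doxycycline induction. The inducer was added 2 hr after compound transfer to Tet-on ROR gamma CHO cells.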

Test [8] is described as follows: qHTS assay to identify small molecule agonists of the AP-1 signaling pathway - cell viability counter screen (AID 1159525; calls by dose curve; also: nearly all actives have a fitted effect of over 55% in size). The essentials:
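Luminescent ATP readout (Cell Titer Glo, 30 min RT), normalised to DMSO and tetra n-octyl ammonium bromide controls. Cells were ME-180 AP-1-bla in 0.5% dialyzed FBS Opti-MEM, with a 5 h, 37 °C compound exposure.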

Test [9] is described as follows: qHTS assay to identify small molecule agonists of the AP-1 signaling pathway (AID 1159526; calls by dose curve).
A short description of test [10]: qHTS assay to identify small molecule agonists of the RXR signaling pathway - cell viability counter screen (AID 1159529). Also: nearly all actives have a fitted effect of over 50% in size. Also: potency is read from the fitted curve at half-maximal effect. The essentials:
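Steps: seed RXR-alpha-UAS-bla HEK 293T cells in assay medium containing 2% charcoal-stripped FBS; incubate 5 hr; add compounds in DMSO; incubate 16 hr at 37 C; after the bla read, add CellTiter-Glo and read luminescence at 30 min.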

A short description of test [11]: qHTS assay to identify small molecule antagonists of the retinoid acid receptor (RAR) signaling pathway - cell viability counter screen (AID 1159551). Also: nearly all actives have a fitted effect of over 35% in size. The gist of the method:
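Retinol-stimulated (1 uM final) C3RL4 cells, compound 6 h, 37 C; readout CellTiter-Glo luminescence (ATP) after 30 min RT incubation.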

Test [12] is described as follows: qHTS assay to identify small molecule antagonists of the retinoic acid receptor (RAR) signaling pathway (AID 1159552; also: nearly all actives have a fitted effect of over 50% in size). The essentials:
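Retinol at 1 uM final stimulated RARE-luciferase expression in C3RL4 cells exposed to test compounds for 6 hr at 37 C. Reduced luminescence, read 30 min after detection reagent, indicated pathway antagonism.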

Test [13] in a line: qHTS assay to identify small molecule agonists of the retinoic acid receptor (RAR) signaling pathway (AID 1159553). Also: potency is read from the fitted curve at half-maximal effect. The gist of the method:
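Reporter readout comes from luciferase under RARE control in C3RL4 cells; compound exposure lasts 6 hr at 37 C in 5% CO2, and luminescence is recorded following a 30 min room-temperature incubation with reagent.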

Inconclusive results are not listed. Values without a mark were called inactive. The source made the active and inactive calls. Unless noted, calls follow the shape of the dose curve; as a rule, active = well fitted curve in the direction sought with a large enough effect in the repeat runs; inconclusive = weak or mixed curves; inactive = no such curve, though single readings can be large; an effect the other way counts as inactive or inconclusive.

For the molecule `Nc1c(I)cc(I)c(C(=O)N(CCC(=O)O)c2ccccc2)c1I`, the Potency entry in test [1], in test [2], in test [7], in [10], in test [11] and in test [12] was “inactive” throughout. In addition, the outcome in test [3], in [4], in test [5], in [6], in test [8] and in [9] was inactive.
In the case of `Brc1cc(-c2ccc(Br)c(Br)c2Br)cc(Br)c1Br`, the Potency entry in [1], in [2], in test [7] and in test [11] was “inactive” each time. The call in [3], in test [4], in test [5], in [6], in test [8] and in test [9] was inactive. Further, the Potency in test [10] was 10.8 µM (active).
In the case of `CCOC(=O)[C@@H](C)Oc1ccc(Oc2nc3ccc(Cl)cc3o2)cc1`, the Potency result in test [1], in test [2], in test [7], in test [10], in test [11] and in test [12] was “inactive” each time. Moreover, the outcome in [3], in test [4], in test [5], in test [6], in test [8] and in test [9] was inactive.
In the case of `CC(Cl)C(Cl)Cl` (centres undefined), the Potency entry in [1], in [2], in test [7], in [10] and in test [11] was “inactive” in each case. In addition, the molecule was called inactive in test [3], in test [4], in test [5], in [6], in test [8] and in test [9].
Take `O=C(NCCCN1CCOCC1)c1ccc(Cl)cc1`: the Potency result in [1], in [2], in [7], in test [10], in test [11] and in [12] was “inactive” each time. The call in test [3], in test [4], in test [5], in test [6], in [8] and in test [9] was inactive.
As for `CCCOC(=O)c1ccc(C(=O)OCCC)nc1`, the Potency result in [1], in test [2], in test [7], in test [10], in test [11] and in [12] was “inactive” in each case. Further, the call in [3], in test [4], in test [5], in test [6], in test [8] and in [9] was inactive. Further, the Potency in [13] was 68.6 µM (active).
In the case of `CC1=CC(O)CC(C)(C)C1` (centres undefined), the Potency result in [1], in test [2], in test [7], in [10], in test [12] and in test [13] was “inactive” throughout. Besides, the molecule was classed as inactive in test [3], in test [4], in test [5], in [6], in test [8] and in test [9].
In the case of `C=CC(C)(O)CCCC(C)CCCC(C)CCCC(C)C` (centres undefined), the Potency result in test [1], in test [7], in test [10], in test [12] and in test [13] was “inactive” throughout. Moreover, the call in test [3], in test [4], in [5], in test [6], in [8] and in test [9] was inactive.
Turning to `Fc1c(F)c(F)c(Br)c(F)c1F`, the Potency result in test [1], in test [2], in test [7], in test [10], in [11] and in test [13] was “inactive” throughout. For the same molecule, the molecule was called inactive in test [3], in test [4], in test [5], in test [6], in test [8] and in test [9].
Turning to `ON(Cc1ccccc1)Cc1ccccc1`, the Potency result in test [2], in test [7], in [10], in test [11] and in test [12] was “inactive” throughout. Also, the outcome in test [3], in test [4], in [5], in test [6], in [8] and in test [9] was inactive.
On to `CC(=O)OCC(=O)[C@H]1CC[C@H]2[C@@H]3CCC4=CC(=O)CC[C@]4(C)[C@H]3CC[C@]12C`, for which the Potency result in test [1], in [2], in test [7], in test [10] and in test [13] was “inactive” throughout. The molecule was classed as inactive in test [3], in test [4], in test [5], in test [6], in [8] and in test [9].
As for `CCCCC(CC)COC(=O)COc1ccc(Cl)cc1C` (centres undefined), the Potency entry in [1], in test [2], in [7], in test [10] and in test [11] was “inactive” each time. Also, the molecule was called inactive in test [3], in test [4], in test [5], in test [6], in test [8] and in test [9].
For `Cc1cc(O)c2c(O)c3c(O)cccc3cc2c1`, the Potency entry in test [2], in test [7], in test [10], in test [11], in test [12] and in test [13] was “inactive” throughout. The result in [3], in [4], in test [5], in [6], in [8] and in test [9] was inactive.
Take `CC(=O)Nc1ccc(N)cc1`: the Potency result in test [1], in test [2], in [7], in test [10] and in [11] was “inactive” throughout. The result in [3], in test [4], in test [5], in test [6], in [8] and in test [9] was inactive.
In the case of `CC(=O)CC(c1ccc([N+](=O)[O-])cc1)c1c(O)c2ccccc2oc1=O` (centres undefined), the Potency entry in test [1], in test [2], in test [7], in test [10] and in test [11] was “inactive” in each case. For the same molecule, the call in [3], in [4], in test [5], in test [6], in test [8] and in test [9] was inactive.
`CO/N=C1\CN(c2nc3c(cc2F)c(=O)c(C(=O)O)cn3C2CC2)CC1CN` (centres undefined): the Potency entry in test [1], in [2], in [7], in [10] and in test [11] was “inactive” in each case. In addition, the call in test [3], in test [4], in test [5], in test [6] and in test [8] was inactive.
Regarding `Cc1cnc(C)c(C)n1`, the Potency result in test [1], in [7], in [11] and in [12] was “inactive” in each case. Further, the molecule was called inactive in [3], in test [4], in [5], in test [6], in test [8] and in [9].
Consider `CCCCCCCC/C=C\CCCCCCCC(=O)OC(CO)CO`, for which the Potency entry in test [1], in [7] and in test [10] was “inactive” each time. Besides, the molecule was classed as inactive in [3], in test [4], in test [5], in test [6], in test [8] and in [9].
`O=C1NCCN1`: the Potency result in [1], in [2], in test [7] and in test [10] was “inactive” throughout. The outcome in [3], in [4], in test [5], in test [6], in [8] and in test [9] was inactive.
As for `COCC(O)CO` (centres undefined), the Potency entry in [1], in [2], in [7], in test [10], in [11] and in [12] was “inactive” each time. For the same molecule, in [13], the Potency entry is “inactive”. Also, the result in [3], in test [4], in [5], in test [6] and in [8] was inactive.
Turning to `CC(=O)[C@H]1CC[C@H]2[C@@H]3C[C@H](C)C4=CC(=O)CC[C@]4(C)[C@H]3[C@@H](O)C[C@]12C`, the Potency result in test [1], in [2], in test [7], in [10] and in [13] was “inactive” each time. In addition, the result in test [3], in test [4], in [5], in test [6] and in test [8] was inactive.
In the case of `C=CCNc1nc(NCC=C)nc(N2CCN(C(c3ccc(F)cc3)c3ccc(F)cc3)CC2)n1`, the Potency result in [1], in test [7], in test [11], in test [12] and in [13] was “inactive” in each case. The outcome in test [3], in [4], in [5], in [6] and in [8] was inactive.

The values are drawn from PubChem BioAssay (Tox21).
